Inconclusive results are not listed. Entries that show only a call come without a potency. Calls of active or inactive are those of the source. Calls come from the whole dose curve; as a rule, active = well fitted inhibition curve with a large enough effect; inconclusive = small, poorly fitted or top-dose-only effect; inactive = no such curve, though single readings can be large or run the other way.
Tests used:
[1] = system: Zika virus NS2B-NS3 protease (unlinked complex); test: Primary screen GU Rhodamine qHTS for Zika virus inhibitors: Unlinked NS2B-NS3 protease assay (AID 1347159); note: nearly all actives have a fitted effect of over 60% in size
How it was run: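 Compounds, tested up to 114 microM, were incubated for 15 minutes with 25 nM unlinked NS2B-NS3 protease at pH 8.0. Cleavage of 1.5 microM Rhodamine110 substrate was then followed by fluorescence for 15 minutes.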

[2] = system: Zika virus NS2B-NS3 protease (linked construct); test: Primary screen NINDS Rhodamine qHTS for Zika virus inhibitors (AID 1347160); note: nearly all actives have a fitted effect of over 55% in size
How it was run: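 Percent inhibition, normalized to uninhibited and enzyme-free controls, is fitted to a 4-parameter Hill equation. Fluorescence change comes from a 15-min cleavage of 1.5 microM bis-peptide Rhodamine110 substrate by 25 nM linked NS2B-NS3 at room temperature.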
Potency is the fitted concentration of half-maximal effect.

SMILES | Potency [1] | Potency [2]
C=C1C(=O)O[C@@H]2/C=C(\CO)CC/C=C(\CO)[C@H](OC(C)=O)C(OC(=O)C(C)CC)C12 (some centres not stated) | inactive | inactive
CNCCCC1(c2ccccc2)OC(C)(C)c2ccccc21 (configuration not stated) | inactive | inactive
CNC(=O)COC(=O)N1CCC(CCc2ccc(Cl)cc2)CC1 | inactive | inactive
C[C@@]12C(=O)N(c3ccc(C(=O)Nc4cccc5cccnc45)cc3)C(=O)[C@@H]1[C@@H]1C=C[C@H]2C1 | inactive | inactive
CCOc1ccc(-n2c([C@@H](C)N(Cc3cccnc3)C(=O)Cc3ccc(OC(F)(F)F)cc3)nc3ncccc3c2=O)cc1 | inactive | inactive
Cc1cc(F)ccc1-c1nc(NCCN=C(N)NC#N)nc2c1ccc(=O)n2-c1c(F)cccc1F | inactive | inactive
O=C(N[C@H]1CCC[C@H](CO)C1)C1CCN(c2nc3cc(Cl)c(-c4ccc(Cl)cc4)cc3o2)CC1 | inactive | inactive
CCN1CCN(Cc2ccc(C(=O)Nc3ccc(C)c(Oc4ccc5c(c4)CC(=O)N5)c3)cc2C(F)(F)F)CC1 | inactive | inactive
CC(C)(C)[C@H](NC(=O)c1ccc(N)c(Cl)c1)C(=O)N1CCC[C@H]1C(=O)N[C@H](C#N)CC(=O)O | inactive | inactive
Cn1ncc2cc(-c3cnc(N)c(Cl)c3N3CCC4(CCNC4=O)CC3)ccc21 | inactive | inactive
CCNC(=O)Nc1ccc(-c2nc3c(c(N4CCOCC4C)n2)CCN(C2COC2)C3)cc1 (configuration not stated) | inactive | inactive
O=C(NCC1CCN(Cc2cccc(Cl)c2)CC1)[C@@H]1CCCN(c2ncnc3c2nc2n3CCCC2)C1 | inactive | inactive
Cc1ccc(O)cc1Nc1ccnc(Nc2cccc(C(N)=O)c2)n1 | inactive | inactive
O=C(O)C1=CO[C@@H](O[C@@H]2O[C@H](CO)[C@@H](O)[C@H](O)[C@H]2O)[C@@H]2C(CO)=CC[C@H]12 | inactive | inactive
CC(C)(O)C(=O)N1CCN(c2ccc(C(F)(F)F)c(C3=C(c4c[nH]c5ccccc45)C(=O)NC3=O)c2)CC1 | inactive | inactive
O=C(N[C@@H]1CCCc2c1cnn2-c1ccc(F)cc1F)c1ccccn1 | inactive | inactive
COc1ccc(NC(=O)c2ccc(-c3ccc(-c4nnc(C)o4)cc3C)cc2)cc1N1CCN(C)CC1 | inactive | inactive
COc1ccc(S(=O)(=O)Nc2c(C)cc(C)cc2C)cc1 | inactive | inactive
C=C1CC[C@@H]2[C@](C)(CO)[C@H](O)CC[C@@]2(C)[C@@H]1C/C=C1/C(=O)OCC1O (some centres not stated) | inactive | inactive
O=S1(=O)CCN(Cc2cc(NCC3CCOCC3)c3[nH]c(-c4ccccc4)cc3c2)CC1 | inactive | inactive
CC(C)(CO)c1cc2cc(NC(=O)C3(c4ccc5c(c4)OC(F)(F)O5)CC3)c(F)cc2n1CC(O)CO (configuration not stated) | inactive | inactive
N#Cc1cnc2c(Cl)cc(NCc3cn(CCN4CCCCCC4)nn3)cc2c1Nc1ccc(F)c(Cl)c1 | inactive | inactive
O=C(Nc1cnc(Cl)nc1)c1ccc(F)c(F)c1 | inactive | inactive
O=c1cc(N2CCOCC2)nc2c3ccccc3ccn12 | inactive | inactive

SMILES | Potency [1] | Potency [2]
C[C@H]1CC[C@@]2(OC1)O[C@H]1CC3[C@@H]4CC[C@@H]5C[C@@H](O[C@@H]6O[C@H](CO)[C@@H](O[C@@H]7O[C@@H](C)[C@H](O)[C@@H](O)[C@H]7O)[C@H](O)[C@H]6O[C@@H]6O[C@H](CO)[C@@H](O)[C@H](O)[C@H]6O)CC[C@]5(C)C4CC[C@]3(C)[C@H]1[C@@H]2C (some centres not stated) | inactive | inactive
N[C@@H]1c2cccnc2[C@H](OC(=O)N2CCC(n3c(=O)[nH]c4ncccc43)CC2)CC[C@H]1c1cccc(F)c1F | inactive | inactive
CN1CCN(C(=O)CN[C@@H]2C[C@H]2c2ccc(OCc3ccccc3)cc2)CC1 | inactive | inactive
COc1c(F)cccc1C(=O)N1C[C@@H](C)CC[C@H]1CNc1ccc(Br)cn1 | inactive | inactive
CC(C)(C)Oc1ccc(OCC2Cc3ccccc3CN2C(=O)c2cccc3ccccc23)cc1 (configuration not stated) | inactive | inactive
Fc1ccc(N2CCN(CCC3OCCc4ccccc43)CC2)cc1 (configuration not stated) | inactive | inactive
O=C(NCCCCCCCCNC(=O)C(Cl)Cl)C(Cl)Cl | inactive | inactive
CCc1cccc(CC)c1-n1c(C=C(C)C)c(C(=O)N2CCNCC2)cc(-c2nc(-c3ccc(C(F)(F)F)cc3)cs2)c1=O | inactive | inactive
Cc1cc(-c2cc(OC(=O)c3ccccc3)ccc2Cl)cc2nnc(Nc3ccc(OCCN4CCCC4)cc3)nc12 | inactive | inactive
CN1CC2CN(c3ccc4oc5ccccc5c(=O)c4c3)CC2C1 (configuration not stated) | inactive | inactive
CC1(C(=O)Nc2ccc(F)nc2)CCCN1c1nc(Nc2cc(C3CC3)[nH]n2)c2cccn2n1 (configuration not stated) | inactive | inactive
Cn1cc(-c2ccc3c(c2)CCN3C(=O)Cc2cccc(C(F)(F)F)c2)c2c(N)ncnc21 | inactive | inactive
O=S(=O)(Nc1ccccc1N1CCCCC1)c1ccc(Cl)s1 | inactive | inactive
Nc1nc2c(cnn2CCCc2ccc(O)cc2)c2nc(-c3ccco3)nn12 | inactive | inactive
O=C(NCC(=O)N1CCCC1)Nc1ccc2cnccc2c1 | inactive | inactive
COc1ccccc1C(=O)Nc1cccc(NC(=O)c2cccc(C)c2)c1 | inactive | inactive
Cc1cccc(CC(=O)N2CCc3c2ccc(-c2cn(C)c4ncnc(N)c24)c3F)n1 | inactive | inactive
CNC(C)C(=O)NC(C(=O)N1CCCC1C(=O)Nc1snnc1-c1ccccc1)C1CCCCC1 (configuration not stated) | inactive | inactive
C=C(C)[C@@H]1CC[C@]2(C(=O)O)CC[C@]3(C(=O)O)[C@H](CCC4[C@@]5(C)CCC(=O)C(C)(C)C5CC[C@]43C)C12 (some centres not stated) | inactive | inactive
Cn1cc(-c2ccc(F)c(C(F)(F)F)c2)nc1C1CCN(c2ncnc3[nH]ncc23)CC1 | inactive | inactive
CCC(CC)Nc1nc(C)c(-c2ccc(OC(F)(F)F)cc2OC)nc1OC | inactive | inactive
Nc1nc(O)c(C2=C3C(=Nc4ccccc43)C(=O)NCC2)[nH]1 | inactive | inactive
CCOC(=O)C1(CCOc2ccccc2)CCN(Cc2ccc(O)c(Cl)c2)CC1 | inactive | inactive
NC(=O)CCCSc1nc(N)nc(-c2c(Cl)cc3c4c(cccc24)COC3)n1 | inactive | inactive

SMILES | Potency [1] | Potency [2]
COC1=CC(=O)O/C1=C(/OC)[C@@H]1O[C@H]1c1ccccc1 | inactive | inactive
CC1CCCC(O)CC(=O)c2c(O)cc(O)cc2CC(=O)O1 (configuration not stated) | inactive | inactive
O=C(Nc1cccc(C(F)(F)F)c1)Nc1ccc(Br)cc1-c1nn[nH]n1 | 3.16 µM (active) | 17.8 µM (active)
CC(C)S(=O)(=O)c1ccc2nccc(Nc3ccc4scnc4c3)c2c1 | inactive | inactive
Oc1cccc(C2NC(=S)Nc3cccc(F)c32)c1 (configuration not stated) | inactive | inactive
CCN(CC)CCCS(=O)(=O)N[C@H](CCc1ccccc1)c1nc(Cc2ccc(Br)cc2)no1 | inactive | inactive
CC#CC(=O)Nc1ccc2ncnc(Nc3cccc(Br)c3)c2c1 | inactive | inactive
C[C@@H]1O[C@@H](O[C@H]2CC[C@@]3(C)C(CC[C@]4(C)C3CC=C3[C@@H]5CC(C)(C)CC[C@]5(C(=O)O[C@@H]5O[C@H](CO)[C@@H](O)[C@H](O)[C@H]5O)CC[C@]34C)[C@]2(C)CO)[C@H](O)[C@H](O[C@@H]2O[C@H](CO)[C@@H](O)[C@H](O)[C@H]2O)[C@H]1O (some centres not stated) | inactive | inactive
Cc1ccccc1CN1CCn2c1nc1c(c2=O)CN(Cc2ccccc2)CC1 | inactive | inactive
Cc1cc(C)c(-n2cc(C)c3c(Cl)nc(C)nc32)c(C)c1 | inactive | inactive
CNS(=O)(=O)c1ccccc1Nc1nc(Nc2ccc(N3CCN(C)CC3)cc2OC)ncc1Br | inactive | inactive
CN(C)CCOc1cc(NS(=O)(=O)c2c(Cl)cc(C(F)(F)F)cc2Cl)ccc1Cl | 5.62 µM (active) | inactive
N#CC(CCCN1CCC(O)(c2ccc(Cl)cc2)CC1)(c1ccccc1)c1ccccc1 | inactive | inactive
Clc1ncoc1-c1c[nH]c2ccccc12 | inactive | inactive
CCC(C)C(=O)O[C@H]1[C@@H](OC(=O)c2ccoc2)C[C@](C)(O)[C@]23OC(C)(C)[C@H](C[C@H](OC(=O)c4ccoc4)[C@]12COC(C)=O)[C@H]3OC(C)=O (some centres not stated) | inactive | inactive
COc1cccc(NCCC2(c3ccccc3)CC(C)(C)OC(C)(C)C2)c1 | inactive | inactive
CC1(C)CC[C@]23CO[C@@]4(CCC5[C@@]6(C)CC[C@H](O[C@@H]7OC[C@H](O[C@@H]8O[C@H](CO)[C@@H](O)[C@H](O)[C@H]8O[C@@H]8OC[C@@H](O)[C@H](O)[C@H]8O)[C@H](O)[C@H]7O)[C@@](C)(CO)C6CC[C@@]5(C)[C@]4(C)CC2=O)[C@@H]3C1 (some centres not stated) | inactive | inactive
COc1cc(NC(=O)c2cccc(-n3cc(NC(=O)Nc4cccc(C)c4)cn3)c2)cc(OC)c1OC | inactive | inactive
C=C(C(=O)OC)[C@@H]1CC=C2C=CC(=O)[C@H](C)[C@@]2(C)C1 | inactive | inactive
Nc1nc(Nc2ccc3c(c2)CCC(N2CCCC2)CC3)nn1-c1cc2c(nn1)-c1ccccc1CCC2 (configuration not stated) | 50.1 µM (active) | inactive
O=C(Nc1ccc(-c2ccnc(Nc3ccc(N4CCOCC4)cc3)n2)cc1)C1CCCN1 (configuration not stated) | inactive | inactive
CC1(C)SCCN(S(=O)(=O)c2ccc(Oc3ccncc3)cc2)[C@H]1C(=O)NO | inactive | inactive
CC(=O)OC1C(O)CC2(C)C(CCC3(C)C2CC=C2C4C5(CCC(CO[C@@H]6O[C@H](CO)[C@@H](O)[C@H](O)[C@H]6O)(OC5=O)C4(C)O)C(O)CC23C)C1(C)C (some centres not stated) | inactive | inactive

Source: PubChem BioAssay (NCATS)
